ID4 SMM: binders of human ID4 protein, primary screen, biochemical, small molecule microarray, single point; DNA-binding protein inhibitor ID-4 (Homo sapiens), P47928; Flag-ID4 binding, fluorescence F/B; calls only; 1.2% of 31,000 active; call rule not given here;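 further: a binder raises fluorescence above local background on the spot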
Target sequence (P47928 whole entry, looked up): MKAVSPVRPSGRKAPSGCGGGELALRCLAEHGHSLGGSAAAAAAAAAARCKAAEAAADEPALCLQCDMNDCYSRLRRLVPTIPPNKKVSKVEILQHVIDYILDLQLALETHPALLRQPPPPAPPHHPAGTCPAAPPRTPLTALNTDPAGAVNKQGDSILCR
mut p53 react: mutant p53 pathway re-activators, primary screen, cell-based, SW480, luciferase, single point, HTS; SW480 PUMA-promoter luciferase, p53 mutant reactivation; activation, % at 9.98 µM; 1.5% of 28,000 active; AID 624151, 2012; in the data active means activation above about 52%
Hits are given with their value. A selection: hits, their analogues and other compounds. The true share with any hit is near 2.3%.

For O=C(c1ccc([N+](=O)[O-])cc1)N(Cc1cc2ccccc2[nH]c1=O)c1ccccc1 the results were ID4 SMM active and mut p53 react inactive.
`COc1ccc(-c2nnc(SCc3nc4ccccc4c(=O)[nH]3)n2C)cc1` gave ID4 SMM inactive and mut p53 react inactive.
For COc1ccc(-c2oc(NC(=O)Cc3ccc(OC)c(OC)c3)c(C#N)c2-c2ccc(OC)cc2)cc1 the results were ID4 SMM inactive and mut p53 react inactive.
For C[C@@H]1CN([C@@H](C)CO)C(=O)c2cc(-c3cccnc3)cnc2O[C@@H]1CN(C)C the results were ID4 SMM inactive.
`C[C@H](CO)N1C[C@H](C)[C@H](CN(C)C)Oc2ncc(-c3cccc(F)c3)cc2C1=O` gave ID4 SMM inactive.
`COCCOC(=O)N1C(=O)[C@@]2(c3cc(C#Cc4ccc(OC)cc4)ccc31)[C@H](C(=O)N1CCc3cc(OC)c(OC)cc3C1)[C@H]1C(=O)O[C@H](c3ccccc3)[C@H](c3ccccc3)N1[C@@H]2c1ccccc1OCCO` gave ID4 SMM active.
CN(C)c1nc(OC(C(F)(F)F)C(F)(F)F)nc(N(c2ccccc2)c2ccccc2)n1 was read as ID4 SMM inactive and mut p53 react inactive.
Screening N/C(=N\O)c1ccc(N2CCN(c3ncccc3C(F)(F)F)CC2)nc1 returned ID4 SMM inactive and mut p53 react 142.
For O=C(CSc1nnc(-c2ccc(Cl)cc2)o1)Nc1ccccc1C(F)(F)F the results were ID4 SMM inactive and mut p53 react 68.
C[C@@H]1CN([C@@H](C)CO)C(=O)Cc2cc(NS(=O)(=O)c3ccccc3)ccc2O[C@H]1CN(C)C(=O)Nc1ccccc1 was read as ID4 SMM active and mut p53 react inactive.
For CC(=O)Nc1ccc(C(=O)CSc2nc3ccccc3n2C)cc1 the results were ID4 SMM inactive and mut p53 react inactive.
CC(=O)Nc1ccc(C(=O)CSc2nc3ccccc3o2)cc1 was read as ID4 SMM inactive and mut p53 react 56.
For C[C@@H]1CN([C@H](C)CO)C(=O)Cc2cc(NC(=O)Cc3ccccc3)ccc2O[C@@H]1CN(C)C(=O)Nc1ccccc1 the results were ID4 SMM inactive and mut p53 react inactive.
COc1cccc2c1NC1CC(C)CCC1C2(C)C (stereo unspecified) was read as ID4 SMM inactive and mut p53 react inactive.
`Cc1ccnc(SCC(=O)Nc2cccc(C(F)(F)F)c2)n1` gave ID4 SMM inactive and mut p53 react inactive.
Screening COc1cccc(S(=O)(=O)N(C)C[C@H]2Oc3ncc(-c4cccc(C(=O)N(C)C)c4)cc3C(=O)N([C@H](C)CO)C[C@@H]2C)c1 returned ID4 SMM active and mut p53 react inactive.
For O=C(NC(Cc1ccccc1)C(=O)OCc1cnc(-c2ccccc2)o1)c1ccccc1 (stereo unspecified) the results were ID4 SMM inactive and mut p53 react inactive.
`c1csc(-c2nn3c(C4COc5ccccc5O4)nnc3s2)c1` (stereo unspecified) gave ID4 SMM inactive and mut p53 react 68.
COC(=O)c1ccc(OCC(=O)Nc2cc(OC)ccc2OC)c(OC)c1 was read as ID4 SMM inactive and mut p53 react inactive.
For COC(=O)c1c(NC(=S)Nc2ccn(C)n2)sc(C(=O)N(C)C)c1C the results were ID4 SMM inactive and mut p53 react inactive.
`Cc1c(NC(=O)CN(c2ccc3c(c2)OCCO3)S(C)(=O)=O)c(=O)n(-c2ccccc2)n1C` gave ID4 SMM inactive and mut p53 react inactive.
For CC(C)Cc1nc(SC(C)C(=O)Nc2cccc(Cl)c2)n[nH]1 (stereo unspecified) the results were ID4 SMM inactive and mut p53 react inactive.
COc1ccc([N+](=O)[O-])cc1NC(=O)COc1ccc(C(C)(C)C)cc1 was read as ID4 SMM inactive and mut p53 react inconclusive.
CCOc1ccc(NC(=O)CSc2nc3ccccc3o2)cc1 was read as ID4 SMM inactive and mut p53 react inactive.
`NS(=O)(=O)C#Cc1ccccc1` gave ID4 SMM inactive and mut p53 react inactive.
CC(Oc1ccccc1)C(=O)Nc1cccc(-c2nnc(-c3ccccc3)o2)c1 (stereo unspecified) was read as ID4 SMM inactive and mut p53 react 114.
Screening CN(CC(=O)Nc1ccccc1Br)S(=O)(=O)c1ccc2ccccc2c1 returned ID4 SMM inactive and mut p53 react inactive.
Screening COc1ccccc1OCC(=O)Nc1cccc(-c2nnc(-c3ccccc3)o2)c1 returned ID4 SMM inactive and mut p53 react 95.
`Cc1ccc(-c2noc(CCC(=O)Nc3ccccc3[N+](=O)[O-])n2)cc1` gave ID4 SMM inactive and mut p53 react inactive.
Screening COc1ccc(C(=O)Nc2ccc(C(=O)OCc3cccc([N+](=O)[O-])c3)cc2)cc1 returned ID4 SMM inactive and mut p53 react inactive.
For Cc1cc(NC(=O)C(=O)NCc2cccnc2)ccc1Br the results were ID4 SMM inactive and mut p53 react inactive.
Screening CCc1ccccc1OCC(=O)Nc1cc(OC)ccc1OC returned ID4 SMM inactive and mut p53 react 93.
